In PubChem BioAssay (Tox21):
Results filed as inconclusive are left out. Activity calls are given as the source filed them. Unless noted, calls follow the shape of the full dose curve.

Tests used:
[1] = qHTS assay to identify small molecule agonists of the vitamin D receptor (VDR) signaling pathway - cell viability counter screen (AID 743224; active = well fitted cell-killing curve with a large enough effect in the repeat runs; also: series mostly up to about 63 µM; % is scaled to controls: 0 for no effect and ±100 for the full control effect; nearly all actives have a fitted effect of over 50% in size)
Summary of the method: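 CellTiter-Glo viability readout on VDR-bla cells, measured after 16 h of compound treatment at 37C in the same wells.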

[2] = qHTS assay to identify small molecule antagonists of the vitamin D receptor (VDR) signaling pathway - cell viability counter screen (AID 743225; active = well fitted cell-killing curve with a large enough effect in the repeat runs; also: % is scaled to controls: 0 for no effect and ±100 for the full control effect; nearly all actives have a fitted effect of over 50% in size)
Summary of the method: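 Cells (VDR-UAS-bla HEK 293T) are plated, rested 4 h at 37C, dosed with compound and 3 nM final 1-alpha,25-dihydroxy vitamin D3, and incubated 16 h. Viability is taken from CellTiter-Glo luminescence in the reporter wells.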

[3] = qHTS assay to identify small molecule agonists of the NFkB signaling pathway - cell viability counter screen (AID 1159515); also: series mostly up to about 61 µM; % is scaled to controls: 0 for no effect and ±100 for the full control effect; nearly all actives have a fitted effect of over 55% in size
Summary of the method: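 Tox21 library compounds were tested for cytotoxicity against NFkB-bla ME-180 cells during a 5 hr exposure at 37 C. CellTiter-Glo luminescence served as the viability read-out.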

[4] = qHTS assay to identify small molecule agonists of the endoplasmic reticulum stress response signaling pathway (AID 1159516; active = well fitted activation curve with a large enough effect in the signal ratio in the repeat runs, not every such curve was filed as active; the % refers to the signal ratio; also: % is scaled to controls: 0 for no effect and ±100 for the full control effect)
Summary of the method: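 Fluorescence at 460 and 530 nm (405 nm excitation) reports beta-lactamase from an ER stress response element in HeLa cells treated 5 hr at 37 C.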

[5] = qHTS assay to identify small molecule agonists of the endoplasmic reticulum stress response signaling pathway - cell viability counter screen (AID 1159517); also: series mostly up to about 61 µM; % is scaled to controls: 0 for no effect and ±100 for the full control effect; nearly all actives have a fitted effect of over 50% in size
Summary of the method: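 In parallel with the ESRE reporter read, cytotoxicity was scored by CellTiter-Glo luminescence (30 min, room temperature) on HeLa ESRE-bla cells dosed for 5 hr.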

[6] = qHTS assay to identify small molecule antagonists of the retinoid-related orphan receptor gamma (ROR-gamma) signaling pathway - cell viability counter screen (AID 1159520; active = well fitted cell-killing curve with a large enough effect in the repeat runs; also: % is scaled to controls: 0 for no effect and ±100 for the full control effect; nearly all actives have a fitted effect of over 50% in size)
Summary of the method: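 Tet-on ROR gamma CHO cells were given compounds for 2 hr, then doxycycline hyclate at 1 uM final, and incubated 16 hr at 37 C. Viability was measured as ATP content by CellTiter-Glo luminescence.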

[7] = qHTS assay to identify small molecule agonists of the AP-1 signaling pathway - cell viability counter screen (AID 1159525); also: nearly all actives have a fitted effect of over 55% in size
Summary of the method: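 Same-well cytotoxicity counter screen of the Tox21 10K library in ME-180 cells. The readout is ATP-dependent luminescence after 5 h compound treatment. Data are normalised to DMSO and tetra n-octyl ammonium bromide controls.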

[8] = qHTS assay to identify small molecule agonists of the AP-1 signaling pathway (AID 1159526); also: % is scaled to controls: 0 for no effect and ±100 for the full control effect
[9] = biological target: Retinoic acid receptor RXR-alpha (Homo sapiens) (UniProt P19793); assay: qHTS assay to identify small molecule agonists of the RXR signaling pathway (AID 1159527); also: % is scaled to controls: 0 for no effect and ±100 for the full control effect; nearly all actives have a fitted effect of over 35% in size
Summary of the method: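 qHTS of the Tox21 10K library in GeneBLAzer RXR-alpha HEK 293T cells carrying a beta-lactamase reporter […]; 16 hr treatment, 9-cis retinoic acid as agonist control, FRET read-out.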

Retinoic acid receptor RXR-alpha (Homo sapiens), sequence (P19793 whole entry, looked up): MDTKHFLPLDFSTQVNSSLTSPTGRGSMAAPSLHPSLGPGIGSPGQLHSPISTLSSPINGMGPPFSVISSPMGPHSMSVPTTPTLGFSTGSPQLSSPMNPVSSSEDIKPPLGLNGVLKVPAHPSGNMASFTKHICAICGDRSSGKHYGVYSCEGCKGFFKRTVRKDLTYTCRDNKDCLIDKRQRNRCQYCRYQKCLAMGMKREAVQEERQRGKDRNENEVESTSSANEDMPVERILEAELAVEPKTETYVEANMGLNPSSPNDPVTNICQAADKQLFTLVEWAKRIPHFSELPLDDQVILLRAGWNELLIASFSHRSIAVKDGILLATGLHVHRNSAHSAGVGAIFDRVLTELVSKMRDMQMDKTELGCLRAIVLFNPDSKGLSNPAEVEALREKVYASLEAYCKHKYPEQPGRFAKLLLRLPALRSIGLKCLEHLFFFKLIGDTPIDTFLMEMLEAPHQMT

COc1ccc2cccc(CCNC(C)=O)c2c1
inactive: Potency [1] | Potency [2] | Potency [3] | Potency [4] | Potency [5] | Potency [6] | Potency [7] | Potency [8]

CC(C)(CO)[N+](=O)[O-]
inactive: Potency [2] | Potency [3] | Potency [4] | Potency [5] | Potency [6] | Potency [7] | Potency [8] | Potency [9]

CCO[C@H](Cc1ccc(OCCc2ccc(OS(C)(=O)=O)cc2)cc1)C(=O)O
inactive: Potency [1] | Potency [2] | Potency [3] | Potency [4] | Potency [5] | Potency [6] | Potency [7] | Potency [8]

O=C1[C@H]2CCCC[C@H]2C(=O)N1CCCCN1CCN(c2nsc3ccccc23)CC1
inactive: Potency [1] | Potency [2] | Potency [3] | Potency [4] | Potency [5] | Potency [6] | Potency [7] | Potency [8]

C[N+]1(C)CCC(OC(=O)C(O)(c2ccccc2)C2CCCC2)C1 (stereo unspecified)
inactive: Potency [1] | Potency [2] | Potency [3] | Potency [4] | Potency [5] | Potency [6] | Potency [7] | Potency [8]

Nc1c(CC(=O)O)cccc1C(=O)c1ccc(Br)cc1
inactive: Potency [1] | Potency [2] | Potency [3] | Potency [4] | Potency [5] | Potency [6] | Potency [7] | Potency [8]

CCCCc1nc2cccnc2n1Cc1ccc(-c2ccccc2-c2nnn[nH]2)cc1
inactive: Potency [1] | Potency [2] | Potency [3] | Potency [4] | Potency [5] | Potency [6] | Potency [7] | Potency [8]

CC(=O)[O][Al][O]C(C)=O
inactive: Potency [1] | Potency [2] | Potency [3] | Potency [4] | Potency [5] | Potency [6] | Potency [7] | Potency [8]

O=C(O)CNCC(=O)O
inactive: viability change, negative = cytotoxic [2] -0.385% [at 6.95 µM] | activity, negative = cytotoxic [3] 11.1% [at 6.95 µM] | activation [4] -0.0292% [at 6.95 µM] | activity change, negative = cytotoxicity [5] -2.31% [at 6.95 µM] | activity, negative = cytotoxicity [6] 0.267% [at 8.39 µM] | viability change, negative = cytotoxic [7] 2.06% [at 6.97 µM] | activation [8] -4.84% [at 6.97 µM] | activation [9] 1.94% [at 6.98 µM]

O=C1c2ccccc2S(=O)(=O)N1CCCCN1CCN(c2ncccn2)CC1
inactive: Potency [1] | Potency [2] | Potency [3] | Potency [4] | Potency [5] | Potency [6] | Potency [7] | Potency [8]

CCOCC(O)COc1ccc(NC(=O)CC[S+](C)C)cc1 (stereo unspecified)
inactive: Potency [2] | Potency [3] | Potency [4] | Potency [5] | Potency [6] | Potency [7] | Potency [8] | Potency [9]

CCO[Si](CCCCl)(OCC)OCC
inactive: Potency [2] | Potency [3] | Potency [4] | Potency [5] | Potency [6] | Potency [7] | Potency [8] | Potency [9]
